The values that follow come from PubChem BioAssay AID1569 (National Center for Advancing Translational Sciences (NCATS), 2009).

The nature of this test: Confirmation Concentration-Response Assay for lipid storage modulators. Further: nearly all actives have a fitted effect of over 80% in size. The note with it: Drosophila S3 cells, lipid droplet BODIPY/CellTracker ratio, 18-24 h. An excerpt:
NIH Molecular Libraries Probe Production Centers Network [MLPCN] NIH Chemical Genomics Center [NCGC] MLPCN Grant: 1 R03 MH085686-01 Assay Submitter (PI): Beller, Mathias; Max-Planck-Institut fur Biophysikalische Chemie NCGC Assay Overview: Storing lipids as a reservoir for energy or the anabolism of elementary metabolites is a common feature of probably all cells and is conserved from bacteria to humans. The universal cellular lipid storage organelle is the so-called lipid storage droplet (LD). Although ubiquitous, LDs share a simple structure composed of a hydrophobic core that harbors the storage lipids, which is shielded by a droplet-specific phospholipid monolayer to which proteins are attached. […] Exo1 identified in the primary screen (AID 1519) and several analogs were measured in the lipid storage assay as 24-point concentration-response curves to confirm potency and SAR.
We dispensed 4 uL of cells at 1.25 x 10^6 cells/mL into LoBase Aurora COC 1,536-well plates (black walled, clear bottom) with a bottle-valve solenoid-based dispenser (Aurora) to obtain 5,000 cells/well. […] Fluorescence was detected by excitation of the fluorophores with a 488-nm laser on an Acumen Explorer (TTP Lab Tech). […] Cells were detected using channel 3 (575- 640 nm) with 5-um width and 100-um depth filters. The ratio of the total intensity in PMT channel 1 over total intensity of channel 3 was also calculated. […]

Records with an inconclusive call do not appear. Activity calls are given as the source filed them. The call rests on the fitted dose curve; in most records, active means well fitted inhibition curve with a large enough effect; inconclusive means small, poorly fitted or top-dose-only effect, or effect the other way, or another doubt; inactive means no such curve, though single readings can be large or run the other way.
Potency means the concentration at half of the fitted maximal effect.

`O=C(Nc1cccc(Cl)c1)OC1CN2CCC1CC2` (configuration not stated): the Potency was 8.88 µM (active).
Then `COc1cc2c(cc1OC)[C@@H]1C(=O)c3ccc4c(c3O[C@@H]1CO2)C[C@H](C(C)C)O4`, with 0.0499 µM (active).
